PubChem BioAssay
Active and inactive are the calls of the source.

Legend:
[1] = target: Albumin (Bos taurus) (UniProt P02769); test: bovine serum albumin binders on microarray, profiling panel, artefact control for SMM control protein annotation, biochemical, small-molecule microarray, Alexa647 label, 635/667 nm fluorescence (AID 1118); conditions: BSA-A647 binding, fluorescence 635 nm, higher = more signal;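 also: score merges 667 nm emission intensity and signal-to-noise per printed compound spot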
[2] = small-molecule microarray binders of probe aXIP, primary screen, biochemical, NeuroSMM set, 635/667 nm fluorescence (AID 1119); conditions: higher = more signal, called active from +8 up or from −8 down;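 also: probe is the protein aXip251-270 applied at 1 µg/mL to compound-printed slides; binding of probe to printed compounds measured as 667 nm fluorescence plus signal to noise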
[3] = small-molecule binders of probe aNOTCH3, primary screen, biochemical, small-molecule microarray, 635/667 nm fluorescence (AID 1120); conditions: higher = more signal;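 also: probe is a biotin-tagged antibody raised against NOTCH3 rather than NOTCH3 protein; score merges spot fluorescence near 667 nm with spot signal to noise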
[4] = small-molecule binders of probe aNOTCH2, primary screen, biochemical, small-molecule microarray, 635/667 nm fluorescence (AID 1121); conditions: higher = more signal;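 also: score merges feature fluorescence read at 667 nm with its signal to noise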
[5] = target: Carbonic anhydrase 2 (Homo sapiens) (UniProt P00918); test: CAII small-molecule binders, profiling panel, biochemical, small-molecule microarray, Alexa647-labelled CAII (AID 1122); conditions: CAII-A647 binding fluorescence, higher = more signal
[6] = COS7 lysate on small-molecule microarray, probe aHis, 635 nm (AID 1123); conditions: COS7 cell lysate, fluorescence, higher = more signal;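 also: z-score combines 667nm fluorescence intensity with signal-to-noise per printed compound spot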
[7] = compound binding in COS7 lysate, probe aLAP1, primary screen, cell lysate, small-molecule microarray (AID 1124); conditions: probe aLAP1, fluorescence, higher = more signal;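 also: lysate comes from COS7 cells expressing LAP1 and is applied at 0.3 µg/mL; score merges spot fluorescence near 667 nm with signal-to-noise over triplicate slides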
[8] = system: Sam68 (KHDRBS1); test: Sam68 small-molecule binders, primary screen, biochemical, small-molecule microarray, 635 nm fluorescence (AID 1125); conditions: small-molecule microarray binding, higher = more signal;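 also: score merges 667 nm channel intensity with signal to noise over triplicate slides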
[9] = system: Chordin-like protein 2 (CHRDL2); test: CHRDL2 small-molecule binders, primary screen, biochemical, small-molecule microarray, 635 nm fluorescence (AID 1126); conditions: small-molecule microarray binding, fluorescence 635 nm; higher = more signal;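 also: printed compound slides probed with Chrdl2 protein at 4 µg/mL for 1 h at 4 C; score merges 667 nm emission intensity with signal to noise over three replicate slides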
[10] = target: Concanavalin-A (Canavalia ensiformis) (UniProt P02866); test: ConA small-molecule binders, primary screen, artefact control for SMM control protein annotation, biochemical, small-molecule microarray, Alexa647 label, 635 nm (AID 1127); conditions: ConA-A647 binding fluorescence, higher = more signal;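 also: z combines 667 nm emission intensity with signal-to-noise across three replicate slides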
[11] = anti-His antibody binders, primary screen, artefact control for SMM control protein annotation, biochemical, small-molecule microarray, 635 nm fluorescence (AID 1128); conditions: anti-His Alexa647 antibody binding, higher = more signal;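 also: score merges feature fluorescence with signal-to-noise for each printed compound spot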
[12] = system: Human papillomavirus type 1a E7 protein (residues 1-88); test: HPV1a E7 small-molecule binders, primary screen, biochemical, small-molecule microarray, residues 1-88, 635 nm (AID 1129); conditions: small-molecule microarray binding, fluorescence 635 nm; higher = more signal
[13] = target: Focal adhesion kinase 1 (Homo sapiens) (UniProt Q05397); test: small-molecule microarray binders of FAK, primary screen, biochemical, 635/667 nm fluorescence, BSA, DTT (AID 1130); conditions: PTK2 binding, 635 nm fluorescence, higher = more signal;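 also: composite of spot emission at 667 nm and signal to noise over triplicate slides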
[14] = system: Fibrinogen (Alexa647-labelled); test: fibrinogen binders on compound microarrays, profiling panel, artefact control for SMM control-protein annotation, biochemical, small-molecule microarray, 635/667 nm fluorescence (AID 1131); conditions: fibrinogen-A647 binding fluorescence, higher = more signal;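 also: z-score merges 667 nm fluorescence with per-spot signal-to-noise over triplicate slides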
[15] = target: Follistatin (Homo sapiens) (UniProt P19883); test: follistatin binders on small-molecule microarrays, primary screen, biochemical, small-molecule microarray, 635/667 nm fluorescence (AID 1132); conditions: FST binding, 635 nm fluorescence, higher = more signal
[16] = target: Fibroblast growth factor 2 (Homo sapiens) (UniProt P09038); test: FGF2 binders on small-molecule microarrays, primary screen, biochemical, small-molecule microarray, 635/667 nm fluorescence (AID 1133); conditions: small-molecule microarray binding, FGF2, fluorescence 635/667; higher = more signal
[17] = mitochondrial membrane potential change in A549 cells, profiling panel, cell-based, JC-1 fluorescence, basal, 24 h, 100 nL (AID 1138); conditions: higher = more signal;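 also: A549 lung adenocarcinoma cells under basal conditions with no added stimulus; test concentration not given here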
[18] = system: Lefty1; test: Lefty1 binders on small-molecule microarrays, primary screen, biochemical, small-molecule microarray, 635/667 nm fluorescence (AID 1139); conditions: small-molecule microarray binding, fluorescence 635/667; higher = more signal
[19] = system: wheat germ agglutinin (Triticum aestivum), Alexa647-labelled; test: wheat germ agglutinin binders on compound microarrays, profiling panel, artefact control for SMM control-protein annotation, biochemical, small-molecule microarray, 635/667 nm fluorescence (AID 1140); conditions: WGA-A647 binding, 635 nm fluorescence, higher = more signal;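 also: score merges 667 nm feature emission with signal to noise over triplicate slides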
[20] = target: Luciferin 4-monooxygenase (Photinus pyralis) (UniProt P08659); test: firefly luciferase enzyme inhibitors, primary screen, biochemical, luminescence, purified enzyme, 2006 set (AID 1141); conditions: SteadyGlo luminescence, 30 min, higher = more signal, called active from +8 up or from −8 down;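 also: cell-free assay with purified firefly luciferase at 100 ng per well in PBS; test concentration not given here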
Luciferin 4-monooxygenase (Photinus pyralis), sequence (P08659 whole entry, looked up): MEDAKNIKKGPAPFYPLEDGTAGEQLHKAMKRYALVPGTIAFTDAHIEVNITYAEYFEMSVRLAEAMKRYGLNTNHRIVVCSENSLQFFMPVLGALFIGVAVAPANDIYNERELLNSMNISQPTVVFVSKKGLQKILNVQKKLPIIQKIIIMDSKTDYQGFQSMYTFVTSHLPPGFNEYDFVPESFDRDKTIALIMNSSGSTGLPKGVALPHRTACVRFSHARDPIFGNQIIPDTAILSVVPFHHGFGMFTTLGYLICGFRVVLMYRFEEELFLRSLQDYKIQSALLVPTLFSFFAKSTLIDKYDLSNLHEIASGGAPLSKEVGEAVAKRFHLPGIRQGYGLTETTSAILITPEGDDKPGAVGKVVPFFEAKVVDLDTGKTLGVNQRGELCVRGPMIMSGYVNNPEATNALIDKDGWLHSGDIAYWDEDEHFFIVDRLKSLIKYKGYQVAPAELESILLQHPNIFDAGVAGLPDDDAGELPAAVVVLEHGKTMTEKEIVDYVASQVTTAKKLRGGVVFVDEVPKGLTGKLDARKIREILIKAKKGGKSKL

Focal adhesion kinase 1 (Homo sapiens), sequence (Q05397 whole entry, looked up): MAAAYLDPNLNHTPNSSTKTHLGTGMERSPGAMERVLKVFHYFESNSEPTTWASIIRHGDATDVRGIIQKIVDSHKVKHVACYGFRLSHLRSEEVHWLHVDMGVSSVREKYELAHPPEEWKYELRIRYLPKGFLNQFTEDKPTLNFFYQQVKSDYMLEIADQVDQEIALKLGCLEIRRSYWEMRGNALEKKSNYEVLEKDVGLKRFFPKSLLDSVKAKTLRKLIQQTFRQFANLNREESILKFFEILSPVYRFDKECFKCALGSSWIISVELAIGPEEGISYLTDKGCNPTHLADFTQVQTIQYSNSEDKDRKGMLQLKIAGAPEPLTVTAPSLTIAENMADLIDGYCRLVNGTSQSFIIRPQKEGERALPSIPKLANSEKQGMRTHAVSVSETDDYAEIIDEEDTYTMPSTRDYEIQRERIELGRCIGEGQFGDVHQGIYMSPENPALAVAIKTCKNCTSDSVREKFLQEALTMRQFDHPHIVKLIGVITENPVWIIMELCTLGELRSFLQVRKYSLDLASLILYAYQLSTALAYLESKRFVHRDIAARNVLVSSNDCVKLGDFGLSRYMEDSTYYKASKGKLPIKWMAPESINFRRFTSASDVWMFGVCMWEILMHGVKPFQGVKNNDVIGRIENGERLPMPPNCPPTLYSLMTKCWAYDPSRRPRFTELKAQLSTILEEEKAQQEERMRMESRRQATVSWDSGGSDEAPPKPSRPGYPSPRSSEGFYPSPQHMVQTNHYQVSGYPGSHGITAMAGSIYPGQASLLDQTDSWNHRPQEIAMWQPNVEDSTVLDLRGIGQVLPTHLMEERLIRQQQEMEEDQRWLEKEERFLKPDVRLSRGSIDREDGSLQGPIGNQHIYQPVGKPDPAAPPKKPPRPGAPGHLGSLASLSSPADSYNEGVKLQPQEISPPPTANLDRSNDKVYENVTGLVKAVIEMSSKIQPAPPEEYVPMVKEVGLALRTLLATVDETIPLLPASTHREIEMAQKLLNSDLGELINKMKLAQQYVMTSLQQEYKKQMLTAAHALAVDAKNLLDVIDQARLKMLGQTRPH
Follistatin (Homo sapiens), sequence (P19883 whole entry, looked up): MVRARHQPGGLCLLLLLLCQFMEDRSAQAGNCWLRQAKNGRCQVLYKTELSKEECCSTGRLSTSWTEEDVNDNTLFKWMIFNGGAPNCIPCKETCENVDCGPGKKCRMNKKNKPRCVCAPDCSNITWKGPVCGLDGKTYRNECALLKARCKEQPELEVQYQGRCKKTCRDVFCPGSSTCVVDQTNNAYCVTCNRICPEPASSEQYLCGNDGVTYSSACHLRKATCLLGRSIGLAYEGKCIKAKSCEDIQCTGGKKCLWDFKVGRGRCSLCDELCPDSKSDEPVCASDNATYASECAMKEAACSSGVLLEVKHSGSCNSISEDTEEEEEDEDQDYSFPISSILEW
Concanavalin-A (Canavalia ensiformis), sequence (P02866 whole entry, looked up): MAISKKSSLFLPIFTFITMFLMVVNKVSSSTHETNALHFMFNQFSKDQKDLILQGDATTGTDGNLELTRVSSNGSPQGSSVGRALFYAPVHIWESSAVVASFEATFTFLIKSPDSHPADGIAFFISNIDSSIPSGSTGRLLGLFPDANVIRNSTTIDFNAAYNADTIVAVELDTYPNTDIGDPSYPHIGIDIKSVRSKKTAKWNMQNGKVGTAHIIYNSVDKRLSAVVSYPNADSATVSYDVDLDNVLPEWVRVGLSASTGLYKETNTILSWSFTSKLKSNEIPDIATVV
Albumin (Bos taurus), sequence (P02769 whole entry, looked up): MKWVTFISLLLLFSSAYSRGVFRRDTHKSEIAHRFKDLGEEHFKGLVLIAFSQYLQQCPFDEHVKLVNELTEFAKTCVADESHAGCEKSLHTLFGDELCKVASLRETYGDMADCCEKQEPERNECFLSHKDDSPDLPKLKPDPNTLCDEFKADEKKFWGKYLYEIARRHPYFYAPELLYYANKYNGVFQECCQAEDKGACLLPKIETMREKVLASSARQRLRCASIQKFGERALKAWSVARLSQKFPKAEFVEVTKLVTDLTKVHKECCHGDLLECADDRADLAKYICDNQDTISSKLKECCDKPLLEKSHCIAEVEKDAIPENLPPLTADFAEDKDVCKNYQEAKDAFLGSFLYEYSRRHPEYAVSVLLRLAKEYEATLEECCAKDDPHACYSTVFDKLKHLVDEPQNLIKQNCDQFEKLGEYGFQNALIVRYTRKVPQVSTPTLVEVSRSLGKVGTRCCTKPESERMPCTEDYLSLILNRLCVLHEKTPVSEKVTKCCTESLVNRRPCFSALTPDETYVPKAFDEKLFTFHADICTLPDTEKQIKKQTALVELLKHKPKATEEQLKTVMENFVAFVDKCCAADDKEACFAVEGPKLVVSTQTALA
Fibroblast growth factor 2 (Homo sapiens), sequence (P09038 whole entry, looked up): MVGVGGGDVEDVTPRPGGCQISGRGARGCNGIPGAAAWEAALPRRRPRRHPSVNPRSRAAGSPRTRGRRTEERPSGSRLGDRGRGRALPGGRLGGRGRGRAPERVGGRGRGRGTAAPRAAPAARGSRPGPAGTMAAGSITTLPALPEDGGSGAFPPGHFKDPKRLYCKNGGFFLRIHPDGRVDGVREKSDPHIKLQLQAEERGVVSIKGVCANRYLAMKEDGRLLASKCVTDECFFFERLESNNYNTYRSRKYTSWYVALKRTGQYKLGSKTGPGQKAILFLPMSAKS

SMILES	composite z-score [1]	composite Z-score [2]	composite z-score [3]	composite z-score [4]	composite z-score [5]	composite z-score [6]	composite z-score [7]	composite z-score [8]	composite z-score [9]	composite z-score [10]	composite z-score [11]	composite z-score [12]	composite z-score [13]	composite z-score [14]	composite z-score [15]	composite z-score [16]	z-score [17]	composite z-score [18]	composite z-score [19]	z-score [20]
CC(C)=CCCC(C)=CCON=C1C[C@@H](O)[C@@H](O)[C@@H]2[C@@H]3C(=O)N(C4CCCCC4)C(=O)[C@@H]3CC[C@H]12	-0.207	1.59 (inactive)	-0.0784	-0.164	0.106	0.0252	0.514	1.07	1.07	0.48	0.857	0.573	1.12	0.573	1.06	1.25	0.292	1.48	-0.0924	-0.0223 (inactive)
O=C1C2=CC[C@H]3C(=O)N(C4CCCCC4)C(=O)[C@H]3[C@H]2[C@H](O)[C@@H]2O[C@H]12	0.964	-0.631 (inactive)	-0.199	-0.149	0.335	-0.888	-0.17	-2.02	0.0365	-0.21	-0.242	-0.958	-0.504	0.0555	-0.864	-0.682	-1.65	-0.455	-0.685	-0.389 (inactive)
CC(C)=NO[C@@H](C)c1cn([C@H](CO)Cc2ccccc2)nn1	0.015	0.374 (inactive)	0.145	-0.0375	0.138	0.398	0.224	0.863	0.655	0.65	0.554	0.598	-0.17	0.17	0.238	0.239	-0.0312	0.542	0.237	-2 (inactive)
CC(CCN1CCCc2nc(C)c(C)cc21)=NOC[C@@H](O)COCc1ccco1	-1.47	5.36 (inactive)	1.67	0.826	-0.702	1.37	0.602	-0.109	1.58	-1.09	0.215	-2.13	2.27	-2.04	1.55	2.19	0.694	1.86	-0.949	-1.59 (inactive)
O=C(NN=C1C[C@@H](O)[C@@H](O)[C@@H]2[C@@H]3C(=O)N(c4ccc(F)cc4F)C(=O)[C@@H]3CC[C@H]12)OCc1ccccc1	0.87	-0.525 (inactive)	0.11	-0.0958	0.477	0.98	-0.27	0.959	0.161	0.411	0.746	0.76	0.0097	0.501	0.28	0.0684	-0.63	0.331	0.114	0.934 (inactive)
CC(=O)OC[C@H]1O[C@H](CC=NO[C@@H](C)c2cc(-c3c(C)cc(C)cc3C)no2)C=C[C@@H]1OC(C)=O	0.211	0.209 (inactive)	-0.0984	-0.0532	-0.273	-0.447	0.234	-0.177	0.236	0.105	1.81	-0.375	-0.206	0.318	0.0047	0.323	-0.921	-0.0273	0.229	0.644 (inactive)
